Activity calls are given as the source filed them.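 How the source made its calls: active means Her2 level under about 52% in both replicate screens, with viability over 70% of control (limit read from the data); inconclusive means Her2 under the limit in one screen only, or viability under 70%; inactive means Her2 level above the set limit.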
Test system: not listed separately
Test: Her2 expression decrease, cell viability multiplex – SKBR3 breast tumor cells, AlphaScreen, ATP viability, primary screen (AID 461);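 on viability: percent of carrier control wells set as 100% viability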
Settings: SKBR3 Her2 protein level, 18-24 h, measured here: SKBR3 viability, ATP luminescence, at 10 µM

Structure (SMILES) | viability [%]
CC1C(c2ccccc2)N(C)CCC12NC(=O)NC2=O (stereo not given) | 89
COC(=O)c1cc(Br)c(=O)n(CCN2CCOCC2)c1 | 102
O=C(Nc1ccccc1C(=O)N1CCN(c2ccccc2)CC1)c1ccco1 | 96
CC(C)CCNC(=O)NC(=O)COc1ccccc1C#N | 92.5
Cc1ccc2c(Cl)cc(Cl)c(OCc3c(C)noc3C)c2n1 | 102
O=C(c1cccc(Cl)c1)N1CCN(Cc2ccncc2)CC1 | 92
Cn1c(=N)n(CC(=O)O)c2ccccc21 | 108
O=C(Nc1ccccc1)c1cccc(N2CCCC2=O)c1 | 93
Fc1ccc(-c2csc3nnc(SCc4cccnc4)n23)cc1 | 108
COc1ccc(CNC(=O)c2cc(-c3ccc(OC)c(OC)c3)on2)cc1 | 116
CCN(CC)CCOC(=O)c1c(C)oc2ccc(O)cc12 | 102
COc1ccccc1Nc1ccc(C(=O)NC2CCCCC2)cn1 | 100
CCCCn1nnnc1SCC(=O)Nc1cccc(C)n1 | 108
COc1nc(OC)nc(N2CCC(C(=O)NC3CCCCCC3)CC2)n1 | 95.5
COC(=O)[C@H](C)NC(=O)Nc1cc(OC)ccc1OC | 121
Cc1ccc(CNC(=O)C2CCCN(S(=O)(=O)c3cccnc3)C2)cc1 (stereo not given) | 92.5
OCc1nc2ccccc2n1CC(O)Cn1ccc2ccccc21 (stereo not given) | 97.5
Cc1cc(C)cc(N2CCCn3c2nc2c3c(=O)n(CCN3CCOCC3)c(=O)n2C)c1 | 101
Cn1c(=O)c2c([nH]c(=O)n2C)n(C)c1=O | 104
CCNCC(O)COCC(O)CNCC (stereo not given) | 88.5

Structure (SMILES) | viability [%]
CCOC(=O)N1CCN(c2ncnc3c2[nH]c2ccc(OC)cc23)CC1 | 97.5
COc1ccc(N2CCN(CCCNC(=O)C3CCCN(S(=O)(=O)c4cnc[nH]4)C3)CC2)cc1 (stereo not given) | 95.5
Cn1cnc(S(=O)(=O)Nc2ccc(C(F)(F)F)cc2)c1 | 86
Cc1nc2ccccn2c1/C(O)=C1\C(=O)C(=O)N(CCN2CCOCC2)C1c1cccs1 (stereo not given) | 94.5
COc1cc(CN2CCN(C(=O)CC(C)C)CC2)cc(OC)c1O | 114
COc1ccccc1C(=O)Nc1ccc(S(=O)(=O)N2CCOCC2)cc1 | 104
CC(=O)Nc1ccc(OC(=O)c2cccs2)cc1 | 101
CN(C)C(=O)Cn1c(SCC(=O)NC2CCCCC2)nc2ccccc21 | 72
CCC(=O)Nc1c(C#N)c2nc3ccccc3nc2n1-c1ccccc1C | 95
CCn1cc(C(=O)N=c2sc3ccccc3n2C)c(=O)c2ccc(C)nc21 | 92.5
NC(=O)c1cccc(S(=O)(=O)N2CCCCC2)c1 | 99
CN(C)CCCNC(=O)c1ccc(CN(c2ccccc2)S(C)(=O)=O)cc1 | 97.5
CC(=O)c1c(NCCc2ccccc2)cc(C)oc1=O | 99.5
Cn1c(SCc2nc3ccccc3c(=O)[nH]2)nnc1-c1ccco1 | 99.5
O=C1NC(c2ccccc2)(C(F)(F)F)SC2=CCCCCN12 (stereo not given) | 90.5
Cn1c(CCCNC(=O)c2ccccc2)nc2ccccc21 | 112
O=C(c1cccn2c(=O)c3cc(Cl)ccc3nc12)N1CCOCC1 | 95.5
Nc1ccc(-c2ccc(N)cc2C(F)(F)F)c(C(F)(F)F)c1 | 94
CCOC(=O)c1[nH]c2ccc(Br)cc2c1NC(=O)CNC | 93
CCn1nc(NC(=O)c2cccnc2)c2cc3ccccc3nc21 | 90

Molecular target: Receptor tyrosine-protein kinase erbB-2 (Homo sapiens) (UniProt P04626)
Sequence (P04626 whole entry, looked up): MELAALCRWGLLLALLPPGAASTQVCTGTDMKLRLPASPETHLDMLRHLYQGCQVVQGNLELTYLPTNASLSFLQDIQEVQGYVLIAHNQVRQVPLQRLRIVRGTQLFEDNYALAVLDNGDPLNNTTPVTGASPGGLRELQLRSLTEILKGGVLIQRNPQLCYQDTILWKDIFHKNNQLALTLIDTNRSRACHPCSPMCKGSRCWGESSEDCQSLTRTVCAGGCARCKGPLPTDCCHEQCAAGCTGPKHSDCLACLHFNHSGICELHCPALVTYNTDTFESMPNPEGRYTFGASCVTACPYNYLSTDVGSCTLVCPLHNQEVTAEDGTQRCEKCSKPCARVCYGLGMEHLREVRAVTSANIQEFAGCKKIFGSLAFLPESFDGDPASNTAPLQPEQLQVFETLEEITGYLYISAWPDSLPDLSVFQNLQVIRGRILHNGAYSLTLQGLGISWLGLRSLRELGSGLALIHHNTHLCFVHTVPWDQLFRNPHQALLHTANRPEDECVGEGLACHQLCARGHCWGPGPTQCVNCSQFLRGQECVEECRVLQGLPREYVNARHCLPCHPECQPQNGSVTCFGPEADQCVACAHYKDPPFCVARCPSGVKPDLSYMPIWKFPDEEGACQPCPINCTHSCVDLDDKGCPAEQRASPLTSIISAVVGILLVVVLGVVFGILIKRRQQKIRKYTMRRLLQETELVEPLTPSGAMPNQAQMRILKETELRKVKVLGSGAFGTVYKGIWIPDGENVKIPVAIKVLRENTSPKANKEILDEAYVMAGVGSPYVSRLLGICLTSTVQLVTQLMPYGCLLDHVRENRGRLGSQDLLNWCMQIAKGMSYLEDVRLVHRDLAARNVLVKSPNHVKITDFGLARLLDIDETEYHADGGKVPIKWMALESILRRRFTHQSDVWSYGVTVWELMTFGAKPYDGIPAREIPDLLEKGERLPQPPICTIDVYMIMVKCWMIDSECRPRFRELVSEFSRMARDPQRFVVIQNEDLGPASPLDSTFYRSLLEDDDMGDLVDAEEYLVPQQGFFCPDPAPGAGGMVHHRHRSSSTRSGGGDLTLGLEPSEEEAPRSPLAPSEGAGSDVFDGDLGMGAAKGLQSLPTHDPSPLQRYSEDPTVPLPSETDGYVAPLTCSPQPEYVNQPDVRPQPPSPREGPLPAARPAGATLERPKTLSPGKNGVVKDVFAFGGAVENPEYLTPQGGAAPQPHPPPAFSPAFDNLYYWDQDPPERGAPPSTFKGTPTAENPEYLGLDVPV
Test: as above
Settings: 18-24 h, at 10 µM, stronger effect = lower value

Structure (SMILES) | Her2 level
CC1C(c2ccccc2)N(C)CCC12NC(=O)NC2=O (stereo not given) | 95.5% (inactive)
COC(=O)c1cc(Br)c(=O)n(CCN2CCOCC2)c1 | 87% (inactive)
O=C(Nc1ccccc1C(=O)N1CCN(c2ccccc2)CC1)c1ccco1 | 101% (inactive)
CC(C)CCNC(=O)NC(=O)COc1ccccc1C#N | 109% (inactive)
Cc1ccc2c(Cl)cc(Cl)c(OCc3c(C)noc3C)c2n1 | 99.5% (inactive)
O=C(c1cccc(Cl)c1)N1CCN(Cc2ccncc2)CC1 | 96.5% (inactive)
Cn1c(=N)n(CC(=O)O)c2ccccc21 | 100% (inactive)
O=C(Nc1ccccc1)c1cccc(N2CCCC2=O)c1 | 114% (inactive)
Fc1ccc(-c2csc3nnc(SCc4cccnc4)n23)cc1 | 112% (inactive)
COc1ccc(CNC(=O)c2cc(-c3ccc(OC)c(OC)c3)on2)cc1 | 88.5% (inactive)
CCN(CC)CCOC(=O)c1c(C)oc2ccc(O)cc12 | 109% (inactive)
COc1ccccc1Nc1ccc(C(=O)NC2CCCCC2)cn1 | 96% (inactive)
CCCCn1nnnc1SCC(=O)Nc1cccc(C)n1 | 115% (inactive)
COc1nc(OC)nc(N2CCC(C(=O)NC3CCCCCC3)CC2)n1 | 102% (inactive)
COC(=O)[C@H](C)NC(=O)Nc1cc(OC)ccc1OC | 81.5% (inactive)
Cc1ccc(CNC(=O)C2CCCN(S(=O)(=O)c3cccnc3)C2)cc1 (stereo not given) | 109% (inactive)
OCc1nc2ccccc2n1CC(O)Cn1ccc2ccccc21 (stereo not given) | 116% (inactive)
Cc1cc(C)cc(N2CCCn3c2nc2c3c(=O)n(CCN3CCOCC3)c(=O)n2C)c1 | 81% (inactive)
Cn1c(=O)c2c([nH]c(=O)n2C)n(C)c1=O | 84.5% (inactive)
CCNCC(O)COCC(O)CNCC (stereo not given) | 86% (inactive)

Structure (SMILES) | Her2 level
CCOC(=O)N1CCN(c2ncnc3c2[nH]c2ccc(OC)cc23)CC1 | 79% (inactive)
COc1ccc(N2CCN(CCCNC(=O)C3CCCN(S(=O)(=O)c4cnc[nH]4)C3)CC2)cc1 (stereo not given) | 102% (inactive)
Cn1cnc(S(=O)(=O)Nc2ccc(C(F)(F)F)cc2)c1 | 98.5% (inactive)
Cc1nc2ccccn2c1/C(O)=C1\C(=O)C(=O)N(CCN2CCOCC2)C1c1cccs1 (stereo not given) | 90.5% (inactive)
COc1cc(CN2CCN(C(=O)CC(C)C)CC2)cc(OC)c1O | 93.5% (inactive)
COc1ccccc1C(=O)Nc1ccc(S(=O)(=O)N2CCOCC2)cc1 | 104% (inactive)
CC(=O)Nc1ccc(OC(=O)c2cccs2)cc1 | 97% (inactive)
CN(C)C(=O)Cn1c(SCC(=O)NC2CCCCC2)nc2ccccc21 | 76% (inactive)
CCC(=O)Nc1c(C#N)c2nc3ccccc3nc2n1-c1ccccc1C | 82.5% (inactive)
CCn1cc(C(=O)N=c2sc3ccccc3n2C)c(=O)c2ccc(C)nc21 | 84.5% (inactive)
NC(=O)c1cccc(S(=O)(=O)N2CCCCC2)c1 | 96% (inactive)
CN(C)CCCNC(=O)c1ccc(CN(c2ccccc2)S(C)(=O)=O)cc1 | 96% (inactive)
CC(=O)c1c(NCCc2ccccc2)cc(C)oc1=O | 86% (inactive)
Cn1c(SCc2nc3ccccc3c(=O)[nH]2)nnc1-c1ccco1 | 81% (inactive)
O=C1NC(c2ccccc2)(C(F)(F)F)SC2=CCCCCN12 (stereo not given) | 106% (inactive)
Cn1c(CCCNC(=O)c2ccccc2)nc2ccccc21 | 83% (inactive)
O=C(c1cccn2c(=O)c3cc(Cl)ccc3nc12)N1CCOCC1 | 104% (inactive)
Nc1ccc(-c2ccc(N)cc2C(F)(F)F)c(C(F)(F)F)c1 | 80% (inactive)
CCOC(=O)c1[nH]c2ccc(Br)cc2c1NC(=O)CNC | 99.5% (inactive)
CCn1nc(NC(=O)c2cccnc2)c2cc3ccccc3nc21 | 70.5% (inactive)

— PubChem BioAssay
